# Legend:
# Experiment in all cases: PBM binding z-score (relative to random genomic background probes); higher = stronger binding; sequences stand for … in GC…GCGATTGACAGCGTAGAATGAAGG
# [1] = test system: LXRa homodimer (NR concentration 270 nM)
# Method in brief: (§1)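 Binding z-scores were set against random background probes. The data came from custom Agilent 4×180K protein-binding microarrays carrying double-stranded probes with 34-nt variable regions, incubated 1 h with ligand-free nuclear receptor dimers. Partner-specific antibodies detected binding, and scanned fluorescence was regression-normalized.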
# [2] = test system: LXRb homodimer (NR concentration 270 nM)
# Method in brief: as §1
# [3] = test system: PPARg:RXRa (NR concentration 180 nM, RXRa partner concentration 90 nM)
# Method in brief: as §1
# [4] = test system: PPARg:RXRa 270nM:90nM, anti-RXR (NR concentration 270 nM, RXRa partner concentration 90 nM)
# Method in brief: as §1
# [5] = test system: PPARg:RXRa 30nM:10nM, anti-RXR (NR concentration 30 nM, RXRa partner concentration 10 nM)
# Method in brief: as §1
# [6] = test system: PPARg:RXRa 90nM:30nM, anti-RXR (NR concentration 90 nM, RXRa partner concentration 30 nM)
# Method in brief: as §1
# [7] = test system: PPARg:RXRa DBDmut IVT, anti-RXR (DBD mutation: RXRa K156A/R161A, NR concentration 270 nM, RXRa partner concentration 90 nM)
# Method in brief: as §1
# [8] = test system: PPARg:RXRa IVT, anti-PPARg (NR concentration 270 nM, RXRa partner concentration 90 nM)
# Method in brief: as §1
# [9] = test system: PPARg DBDmut:RXRa IVT, anti-PPARg (DBD mutation: PPARg1 K132A/R137A, NR concentration 270 nM, RXRa partner concentration 90 nM)
# Method in brief: as §1
# [10] = test system: PPARg DBDmut IVT, anti-PPARg (DBD mutation: PPARg1 K132A/R137A, NR concentration 270 nM)
# Method in brief: as §1
# [11] = test system: PPARg homodimer (NR concentration 180 nM)
# Method in brief: as §1
# [12] = test system: PXR:RXRa (NR concentration 270 nM, RXRa partner concentration 90 nM)
# Method in brief: as §1
# [13] = test system: PXR homodimer (NR concentration 270 nM)
# Method in brief: as §1
# [14] = test system: RARa:RXR (NR concentration 270 nM, RXRa partner concentration 90 nM)
# Method in brief: as §1
# [15] = test system: RARa homodimer (NR concentration 270 nM)
# Method in brief: as §1
# [16] = test system: RARb homodimer (NR concentration 270 nM)
# Method in brief: as §1
# [17] = test system: LXRa:RXRa (NR concentration 270 nM, RXRa partner concentration 90 nM)
# Method in brief: as §1
# [18] = test system: RARb:RXRa (NR concentration 270 nM, RXRa partner concentration 90 nM)
# Method in brief: as §1
Sequence,PBM binding z-score [1],PBM binding z-score [2],PBM binding z-score [3],PBM binding z-score [4],PBM binding z-score [5],PBM binding z-score [6],PBM binding z-score [7],PBM binding z-score [8],PBM binding z-score [9],PBM binding z-score [10],PBM binding z-score [11],PBM binding z-score [12],PBM binding z-score [13],PBM binding z-score [14],PBM binding z-score [15],PBM binding z-score [16],PBM binding z-score [17],PBM binding z-score [18]
ATCGAAAGGTCAACGAGGTGAGTATACACCGTTT,4.35,3.41,8.38,7.87,5.13,7.2,3.84,5.68,2.78,3.38,5.17,6,5.16,6.61,3.85,5.51,–,–
CGAACTAGGTCTAAGGACAGTGAAAGGCGACGTA,-0.416,-1.3,2.4,3.45,1.89,3.31,2.2,1.78,–,-0.598,-0.156,-0.521,-0.563,0.0659,-0.52,0.133,-0.762,0.287
CGTCCAAGGTCATAGAGGTCAGTGAATGCCGAGT,5.25,1.36,5.9,6.21,2.57,4.71,4.3,4.48,0.246,1.44,7.41,–,13.8,–,3.94,5.34,6.21,5.39
CGAACGAGGTCAAAGGACAGTGAAAGGCGACGTA,0.528,1.21,8.64,7.62,5.48,8.31,5.27,6.29,–,3.98,6.42,5.26,1.74,5.86,0.557,3.88,5.87,5.01
CGAACTAGGTCGCCAGGACAGTGAAGAGGTTGGA,-0.593,-0.928,2.71,2.49,0.111,1.62,5.94,5.49,–,-0.449,-0.09,-0.103,-0.264,0.141,-0.715,1.04,0.158,1.48
AATACGGGGTCACTAGGCCAGAGTAGGTACGAAT,2,2.47,–,8.44,5.78,7.95,5.43,7.02,1.49,1.57,2.6,5.78,1.06,6.3,1.34,4.41,6.53,5.12
GGAACGAGGTCATTCGAGTTGATAGCATGGCGAT,1.91,1.68,6.59,6.55,3.27,5.58,5.42,5.89,0.79,0.0541,1.95,–,7.74,5.14,-0.0279,3.81,6.43,4.9
AACGAAAGGTCGAAGGTGAGTATACCCACCCGAA,0.129,0.37,4.7,4.9,2.35,3.92,0.349,2.16,0.625,-0.0943,0.991,3,-0.293,4.48,0.698,2.48,3.94,3.79
CGAACTAGGTCAAAGGACATTGAAAGGCGACGTA,0.172,-0.137,10.8,8.84,9.04,10.6,8.06,8.46,–,2.63,2.37,1.39,0.177,2.7,0.467,3.01,2.7,3.96
CGAACTACGTCATCCAGGACAGTGAATACATTGA,0.121,-0.033,0.703,-0.106,0.193,-0.145,0.257,0.155,0.664,1.1,0.384,-0.0551,0.144,0.358,0.377,-0.0588,-0.0453,-0.0115
CCAACTAGGTCAAAGGACAGTGAAAGGCGACGTA,0.453,0.227,9.64,8.24,6.76,8.84,7.57,7.88,–,0.729,1.68,1.09,0.436,2.36,0.964,3.15,2.56,4.07
CCTTAGGGGTCACTGACAGGTTATAGCATTTGGA,1.33,0.926,9.33,8.43,5.34,7.46,4.82,5.5,1.68,2.53,4.49,6.32,0.503,–,2.05,4.99,6.55,–
GATACGGGGTCAAGGCCAGAGTACGCGTATTGAT,0.0824,0.667,8.92,8.33,5.85,7.78,4.87,6.14,2.81,2.07,4.21,–,1.08,–,2.18,4.32,6.02,5.26
GCTGCTAGGTCAACTGATGGTCAACTAAAGCTCG,0.653,0.415,3.01,3.06,0.746,2.31,4.87,4.19,-0.672,0.0374,2.3,2,-0.565,–,0.323,3.7,3.47,4.29
CGTCCAAGGTCACAGAGGTCAGTGAATGCCGAGT,5.07,1.08,7.01,6.54,3.38,5.63,4.6,5.63,1.12,0.337,3.92,–,12.2,6.75,2.06,5.82,6.12,–
CCTTACGGGTCACGAGGTCATAGCACGACGAGCG,2.73,0.62,8.56,7.55,4.61,6.67,4.66,6.02,2.06,1.59,5.34,–,2.24,–,2.17,4.95,5.89,5.23
